Laboratory results from PubChem BioAssay (Tox21).
Where “and” joins values, the source holds several entries; their conditions need not be identical. Identical values can stand only once. Records with an inconclusive call do not appear. Where a call stands in place of a potency, no number is given. The source holds several records for some structures; these can differ, active in one and inactive in another. Calls of active or inactive are those of the source. Unless noted, calls follow the shape of the full dose curve.

Tested on: not listed separately
Experiment: p53 small molecule agonists, cell-based qHTS assay (AID 1963582; active = well fitted activation curve with a large enough effect in the signal ratio in the repeat runs, not every such curve was filed as active; the % refers to the signal ratio)
Conditions: HCT-116 p53RE-bla reporter, beta-lactamase FRET ratio, 16 h; series mostly up to 66 µM; activation: at the top concentration
In short: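 After plating, p53RE-bla cells sat 5 h in the incubator; compounds or DMSO vehicle were pinned in; a 16 h incubation at 37 C followed; FRET substrate was added and, 2 h later at RT, fluorescence was measured.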
Potency is read from the fitted curve at half-maximal effect.

Row | Compound | activation | Potency
1 | CC[C@H](c1ccc(O)cc1)[C@@H](CC)c1ccc(O)cc1 | 13.2% (inactive) | –
2 | COC(=O)Nc1nc2ccc(Sc3ccccc3)cc2[nH]1 | – | 363 nM (active)
3 | CCN(CC)c1ccc2c(C)cc(=O)oc2c1 | – | 25.9 µM (active) and 32.4 µM (active)
4 | CCCc1ccc(O)cc1 | 0.445% (inactive) | –
5 | NS(=O)(=O)c1ccc(N2CCCCS2(=O)=O)cc1 | 1.61% [at 30.3 µM] (inactive) | –
6 | O=C(O)/C=C/c1ccccc1 | 2.51% (inactive) | –
7 | Nc1ccc(S(=O)(=O)Nc2ccc(Cl)nn2)cc1 | -2.97% [at 30.3 µM] (inactive) | –
8 | O=C(O)Cc1cccc(-c2cc(CCCCCCc3ccc(O[C@H]4O[C@H](CO)[C@@H](O)[C@H](O)[C@@H]4O)c(-c4cccc(CC(=O)O)c4)c3)ccc2O[C@H]2O[C@H](CO)[C@@H](O)[C@H](O)[C@@H]2O)c1 | -0.0536% [at 0.249 µM] (inactive) | –

Biological target: 5-hydroxytryptamine receptor 2A (Homo sapiens) (UniProt P28223)
Sequence (P28223 whole entry, looked up): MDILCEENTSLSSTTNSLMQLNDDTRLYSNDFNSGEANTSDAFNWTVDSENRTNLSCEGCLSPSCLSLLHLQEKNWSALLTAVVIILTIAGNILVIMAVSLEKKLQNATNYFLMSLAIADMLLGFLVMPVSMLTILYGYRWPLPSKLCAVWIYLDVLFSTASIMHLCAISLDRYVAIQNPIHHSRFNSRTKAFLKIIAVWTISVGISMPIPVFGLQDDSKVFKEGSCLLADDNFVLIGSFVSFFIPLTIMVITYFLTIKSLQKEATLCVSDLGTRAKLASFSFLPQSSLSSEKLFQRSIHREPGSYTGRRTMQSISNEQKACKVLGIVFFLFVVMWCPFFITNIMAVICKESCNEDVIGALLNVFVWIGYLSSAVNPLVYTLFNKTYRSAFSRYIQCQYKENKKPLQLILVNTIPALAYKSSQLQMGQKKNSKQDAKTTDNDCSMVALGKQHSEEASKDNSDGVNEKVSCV
Experiment: 5-hydroxytryptamine receptor 2A (HTR2A) small molecule antagonists, cell-based qHTS assay (AID 1963586); also: nearly all actives have a fitted effect of over 45% in size
Conditions: HTR2A-CHO cells, DOI-induced calcium flux, fluorescence; series mostly up to 61.5 µM; activity, negative = inhibition: at the top concentration
In short: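 CHO cells stably expressing human HTR2A were plated for 18 h at 37 C, then loaded with calcium dye for 1 h. Compounds were preincubated 5 min at room temperature before DOI (4 nM solution) was added. Kinetic fluorescence was read for 3 min.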

Row | Compound | activity, negative = inhibition | Potency
9 | O=c1cc(-c2ccccc2)oc2ccccc12 | -19.3% (inactive) | –
10 | O=C(O)c1cc2ccccc2cc1O | – | inactive
11 | CS(=O)(=O)c1ccc(Cl)cc1 | – | inactive
12 | S=C(NC1CCCCC1)NC1CCCCC1 | – | inactive
13 | O=C(O)CCCCCCCCCCCC(=O)O | – | inactive
14 | N[C@H](Cc1c[nH]c2ccccc12)C(=O)O | 0.162% (inactive) | –
15 | CC[C@H](c1ccc(O)cc1)[C@@H](CC)c1ccc(O)cc1 | – | 33.4 µM (active) and 14.5 µM (active)
16 | C=CC(C)(O)CCC=C(C)C (stereo not drawn) | – | inactive
17 | O=[N+]([O-])c1ccc2nc[nH]c2c1 | – | inactive
18 | BrC1CCC(Br)C(Br)CCC(Br)C(Br)CCC1Br (stereo not drawn) | – | inactive
19 | CCN(CC)c1ccc2c(C)cc(=O)oc2c1 | – | inactive
20 | CC(=O)OCc1ccccc1 | – | inactive
21 | c1ccc2c(c1)-c1cccc3c1c-2cc1ccccc13 | – | inactive
22 | OCC(CO)(CO)CO | – | inactive
23 | CN1Cc2c(N)cccc2C(c2ccccc2)C1 (stereo not drawn) | – | 14.9 µM (active)
24 | Cc1cccnc1 | – | inactive
25 | CCC(C)c1ccccc1O (stereo not drawn) | -20.9% (inactive) | –
26 | CC1=CC[C@@H]2C[C@H]1C2(C)C | 6.44% [at 12.7 µM] (inactive) | –

Row | Compound | activity, negative = inhibition | Potency
27 | OC1CCCC1 | – | inactive
28 | NS(=O)(=O)c1ccc(N2CCCCS2(=O)=O)cc1 | 2.09% [at 28.5 µM] (inactive) | –
29 | N[C@@H](Cc1c[nH]c2ccccc12)C(=O)O | -21.5% (inactive) | –
30 | CCCCCCCO | 8.1% (inactive) | –
31 | N[C@@H](Cc1c[nH]c2ccc(O)cc12)C(=O)O | – | 364 nM (active) and 6.5 µM (active)
32 | CC(COCC(C)OC(=O)c1ccccc1)OC(=O)c1ccccc1 (stereo not drawn) | – | inactive
33 | O=C(O)/C=C/c1ccccc1 | 0.307% (inactive) | –
34 | CCCCCOC(C)=O | – | inactive
35 | CC(=O)OC1CC(C)OC(C)O1 (stereo not drawn) | 2.18% (inactive) | –
36 | COc1ccc(COC(C)=O)cc1 | – | inactive
37 | CCCCCCCCCCCCOCCO | – | inactive
38 | NC[C@H](O)c1ccc(O)c(O)c1 | -13.7% (inactive) | –
39 | Cc1ccc(C(C)C)cc1O | -24.7% (inactive) | –
40 | Nc1ccc(S(=O)(=O)Nc2ccc(Cl)nn2)cc1 | 6.57% [at 28.5 µM] (inactive) | –
41 | CC(C)(C)c1cc(Cc2cc(C(C)(C)C)c(O)c(C(C)(C)C)c2)cc(C(C)(C)C)c1O | – | inactive
42 | CCCCOCCOCCOC(=O)CCCCC(=O)OCCOCCOCCCC | – | inactive
43 | O=C(O)Cc1cccc(-c2cc(CCCCCCc3ccc(O[C@H]4O[C@H](CO)[C@@H](O)[C@H](O)[C@@H]4O)c(-c4cccc(CC(=O)O)c4)c3)ccc2O[C@H]2O[C@H](CO)[C@@H](O)[C@H](O)[C@@H]2O)c1 | 2.29% [at 0.233 µM] (inactive) | –

Biological target: 5-hydroxytryptamine receptor 2A (Homo sapiens) (UniProt P28223)
Experiment: 5-hydroxytryptamine receptor 2A (HTR2A) small molecule agonists, cell-based qHTS assay (AID 1963587); also: nearly all actives have a fitted effect of over 30% in size
Conditions: HTR2A-CHO cells, calcium flux fluorescence, agonist mode; series mostly up to 76.8 µM; activation: at the top concentration
In short: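 CHO cells stably expressing human HTR2A, plated 18 h, loaded with calcium dye 1 h at 37 C. Agonist mode: compounds added and intracellular calcium fluorescence recorded kinetically for 2 min at 1 sec intervals.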

Row | Compound | Potency | activation
44 | O=c1cc(-c2ccccc2)oc2ccccc12 | inactive | –
45 | O=C(O)c1cc2ccccc2cc1O | – | -11.2% (inactive)
46 | CS(=O)(=O)c1ccc(Cl)cc1 | inactive | –
47 | S=C(NC1CCCCC1)NC1CCCCC1 | inactive | –
48 | N[C@H](Cc1c[nH]c2ccccc12)C(=O)O | inactive and 19 µM (active) | –
49 | C=CC(C)(O)CCC=C(C)C (stereo not drawn) | inactive | –
50 | O=[N+]([O-])c1ccc2nc[nH]c2c1 | inactive | –
51 | CC(C)(c1cc(Br)c(O)c(Br)c1)c1cc(Br)c(O)c(Br)c1 | 48.8 µM (active) | –
52 | BrC1CCC(Br)C(Br)CCC(Br)C(Br)CCC1Br (stereo not drawn) | inactive | –
53 | CCN(CC)c1ccc2c(C)cc(=O)oc2c1 | inactive | –
54 | CC(=O)OCc1ccccc1 | inactive | –
55 | c1ccc2c(c1)-c1cccc3c1c-2cc1ccccc13 | inactive | –
56 | OCC(CO)(CO)CO | inactive | –
57 | CN1Cc2c(N)cccc2C(c2ccccc2)C1 (stereo not drawn) | inactive | –
58 | CCCc1ccc(O)cc1 | – | -25.5% (inactive)
59 | Cc1cccnc1 | inactive | –
60 | CCC(C)c1ccccc1O (stereo not drawn) | inactive | –
61 | CC1=CC[C@@H]2C[C@H]1C2(C)C | – | -0.177% [at 15.9 µM] (inactive)

Row | Compound | Potency | activation
62 | OC1CCCC1 | inactive | –
63 | NS(=O)(=O)c1ccc(N2CCCCS2(=O)=O)cc1 | – | 5.61% [at 35.6 µM] (inactive)
64 | N[C@@H](Cc1c[nH]c2ccccc12)C(=O)O | 34.7 µM (active) and inactive | –
65 | CCCCCCCO | inactive | –
66 | N[C@@H](Cc1c[nH]c2ccc(O)cc12)C(=O)O | 599 nM (active) and 8.49 µM (active) | –
67 | CC(COCC(C)OC(=O)c1ccccc1)OC(=O)c1ccccc1 (stereo not drawn) | inactive | –
68 | O=C(O)/C=C/c1ccccc1 | – | -1.19% (inactive)
69 | CCCCCOC(C)=O | inactive | –
70 | CC(=O)OC1CC(C)OC(C)O1 (stereo not drawn) | inactive | –
71 | COc1ccc(COC(C)=O)cc1 | inactive | –
72 | CCCCCCCCCCCCOCCO | inactive | –
73 | NC[C@H](O)c1ccc(O)c(O)c1 | – | 7.2% (inactive)
74 | Cc1ccc(C(C)C)cc1O | – | 1.19% (inactive)
75 | Nc1ccc(S(=O)(=O)Nc2ccc(Cl)nn2)cc1 | – | 2.47% [at 35.6 µM] (inactive)
76 | CC(C)(C)c1cc(Cc2cc(C(C)(C)C)c(O)c(C(C)(C)C)c2)cc(C(C)(C)C)c1O | inactive | –
77 | CCCCOCCOCCOC(=O)CCCCC(=O)OCCOCCOCCCC | inactive | –
78 | O=C(O)Cc1cccc(-c2cc(CCCCCCc3ccc(O[C@H]4O[C@H](CO)[C@@H](O)[C@H](O)[C@@H]4O)c(-c4cccc(CC(=O)O)c4)c3)ccc2O[C@H]2O[C@H](CO)[C@@H](O)[C@H](O)[C@@H]2O)c1 | – | 17.6% [at 0.292 µM] (inactive)
